Among all 39,000 compounds or so, about 500 (1.3%) were called active. This excerpt belongs to a sample that is enriched for actives.

The assay concerns S. aureus RN4220. Briefly: growth inhibition call (relative growth <= 0.2). The settings on record: 50 µM.
As to `CCCCCCCCCCCCCCCC[N+](C)(C)Cc1ccccc1.[Cl-]`, the growth inhibition call is “inactive”. For `NC[C@@H]1O[C@H](O[C@H]2[C@@H](O)[C@H](O[C@@H]3[C@@H](O)[C@H](N)C[C@H](N)[C@H]3O[C@@H]3O[C@H](CO)[C@@H](O)C[C@H]3N)O[C@@H]2CO)[C@H](N)[C@@H](O)[C@@H]1O[C@H]1O[C@H](CO)[C@@H](O)[C@H](O)[C@@H]1O` the value was “inactive”.

With `CC1=C(C(=O)O)N2C(=O)[C@@H](NC(=O)[C@H](N)c3ccc(O)cc3)[C@H]2SC1`, the growth inhibition call was “active”. Then `C[C@H](CO)N1C[C@H](C)[C@H](CN(C)S(C)(=O)=O)Oc2ccc(NC(=O)Nc3ccc(F)cc3)cc2C1=O`, with “inactive”; and `O=C(/C=C/c1cccc(-c2cn(CC(=O)N3CCC4(CC3)C(=O)NCN4c3ccccc3)nn2)c1)NO`, with “inactive”; and `CCN(CC)C(=S)SSC(=S)N(CC)CC`, with “active”. Then `C[C@@H]1CCCCO[C@@H](CN(C)Cc2ccc(C(=O)O)cc2)[C@@H](C)CN([C@H](C)CO)C(=O)c2cc(NS(=O)(=O)c3ccc(Cl)cc3)ccc2O1`, with “inactive”; and `Cc1cccc(N2C[C@@H](CN)OC2=O)c1`, with “inactive”. For `C[C@@H](O)[C@@H](O)[C@@H](O)C/C=N/NC(=O)CCCCCCC(=O)NO` the value was “inactive”; for `CC(C)c1cc(=O)n2nc(N)nc2[nH]1`, “inactive”; for `CC(C)(C)[S@](=O)N1Cc2cc(C(=O)NCc3ccccc3F)nc(-c3cccc(-c4ccncc4)c3)c2[C@@H]1CCO`, “inactive”. Take `C[C@@H]1CN([C@H](C)CO)S(=O)(=O)c2ccc(C#CC(C)(C)O)cc2O[C@H]1CN(C)Cc1ccccc1`: the growth inhibition call was “inactive”. Then `CNC[C@@H]1OCCCC[C@H](C)Oc2ccc(NC(=O)Nc3ccc(C(F)(F)F)cc3)cc2C(=O)N([C@H](C)CO)C[C@@H]1C`, with “inactive”; and `C[C@H]1CN([C@@H](C)CO)C(=O)Cc2cc(NC(=O)Cn3cnnn3)ccc2O[C@H]1CN(C)C(=O)Nc1ccccc1`, with “inactive”; and `CC(C)NC(=O)[C@@H](C)n1ncn2cccc2c1=O`, with “inactive”. Then `COC1(NC(=O)CSCC#N)C(=O)N2C(C(=O)[O-])=C(CSc3nnnn3C)CSC21.[Na+]` (stereo not given), with “active”. `CC(C)CC#Cc1ccc2c(c1)O[C@@H](CN(C)C(=O)c1ccccn1)[C@H](C)CN([C@@H](C)CO)S2(=O)=O`: the growth inhibition call was “inactive”. Then `NC[C@@H]1CCCO1`, with “inactive”; and `C[C@@H]1CCCCO[C@H](CN(C)C(=O)Nc2cccc3ccccc23)[C@H](C)CN([C@@H](C)CO)C(=O)c2cc(N(C)C)ccc2O1`, with “inactive”; and `CN1C(=O)c2cc(NC(=O)C3CCOCC3)ccc2OC[C@H]2O[C@@H](CC(=O)NCc3ccccc3F)CC[C@H]21`, with “inactive”. Take `Cc1noc(C)c1S(=O)(=O)N(C)C[C@H]1Oc2ccc(NC(=O)CCC(F)(F)F)cc2CC(=O)N([C@H](C)CO)C[C@H]1C`: the growth inhibition call is “inactive”. For `OCCc1ccc2c(c1)OCO2` the value was “inactive”; for `CC(C)[C@H]1CC[C@@H](C)C[C@@H]1NC(=O)c1cccc2ccccc12`, “inactive”. For `CC1=C(C(=O)O)N2C(=O)C(NC(=O)C(N)c3ccccc3)C2SC1` (stereo not given) the value was “inactive”; for `C[C@@H]1CN([C@H](C)CO)C(=O)c2cc(NC(=O)Nc3ccc(C(F)(F)F)cc3)ccc2O[C@@H](C)CCCCO[C@@H]1CN(C)S(=O)(=O)c1cn(C)cn1`, “inactive”. Then `O=C(C[C@H]1CC[C@@H]2[C@H](COC[C@@H](O)CN2C(=O)Nc2cccc(F)c2)O1)NCCCN1CCOCC1`, with “inactive”; and `C[C@H]1CN([C@@H](C)CO)S(=O)(=O)c2ccc(Br)cc2O[C@H]1CN(C)S(=O)(=O)c1ccccc1`, with “inactive”; and `CCCN(C)C[C@@H]1OCCCC[C@@H](C)Oc2ccc(NC(=O)Nc3ccc(C(F)(F)F)cc3)cc2C(=O)N([C@H](C)CO)C[C@H]1C`, with “active”. For the molecule `CC1(Cn2ccnn2)C(C(=O)O)N2C(=O)CC2S1(=O)=O` (stereo not given), the growth inhibition call was “active”. Then `C[C@@H]1CN([C@H](C)CO)C(=O)c2cccc(NC(=O)Nc3ccc(F)cc3)c2O[C@H]1CN(C)C(=O)Nc1ccc(C(F)(F)F)cc1`, with “inactive”; and `COCC#Cc1ccc([C@H]2[C@H]3CN(C(=O)c4ccncc4)CC(=O)N3[C@H]2CO)cc1`, with “inactive”; and `Cc1ccc(S(=O)(=O)N(C)C[C@H]2Oc3c(NC(=O)C4CC4)cccc3C(=O)N([C@H](C)CO)C[C@@H]2C)cc1`, with “inactive”. For `CN1C(=O)c2cc(NC(=O)Nc3ccccc3F)ccc2OC[C@H]2O[C@@H](CC(=O)NCc3ccc(-c4ccccc4)cc3)CC[C@H]21` the value was “inactive”. Then `CO[C@@H](CN(C)C(=O)C1CCOCC1)[C@H](C)CN(C(=O)Nc1ccc(C(F)(F)F)cc1)[C@@H](C)CO`, with “active”; and `O=C(C[C@H]1C[C@@H]2c3cc(NC(=O)NC4CCCC4)ccc3O[C@@H]2[C@H](CO)O1)NCCN1CCCCC1`, with “inactive”.

For `OCCC[C@@H](O)c1ccc(OCCO)cc1`, the growth inhibition call was “inactive”. For `CCC(C)CCCCC(=O)NC(CCN)C(=O)NC(C(=O)NC(CCN)C(=O)NC1CCNC(=O)C(C(C)O)NC(=O)C(CCN)NC(=O)C(CCN)NC(=O)C(CC(C)C)NC(=O)C(Cc2ccccc2)NC(=O)C(CCN)NC1=O)C(C)O.O=S(=O)(O)O` (stereo not given) the value was “active”. Then `C[C@H](CO)N1C[C@H](C)[C@H](CN(C)Cc2ccc(-c3ccccc3)cc2)Oc2c(NC(=O)NC3CCCCC3)cccc2C1=O`, with “inactive”; and `C[C@@H]1CN([C@H](C)CO)S(=O)(=O)c2ccc(-c3cccc(C(=O)N(C)C)c3)cc2O[C@H]1CN(C)C(=O)Cc1ccccn1`, with “inactive”; and `Clc1ccc(CON=C(Cn2ccnc2)c2ccc(Cl)cc2Cl)c(Cl)c1.O=[N+]([O-])O`, with “active”.

`COc1cccc(NC(=O)C[C@@H]2CC[C@@H]3[C@H](COc4ccc(NC(=O)C5CCOCC5)cc4C(=O)N3C)O2)c1`: the growth inhibition call was “inactive”.

Consider `C[C@H](CO)N1C[C@H](C)[C@@H](CN(C)S(=O)(=O)c2cn(C)cn2)OCCCC[C@H](C)Oc2ccc(NC(=O)Nc3ccc(C(F)(F)F)cc3)cc2C1=O`, for which the growth inhibition call was “inactive”. Then `COc1ccc(NC(=O)N(C)C[C@H]2OCCCC[C@H](C)Oc3ccc(NS(=O)(=O)c4ccc(F)cc4)cc3C(=O)N([C@@H](C)CO)C[C@H]2C)cc1`, with “inactive”; and `CC(C)CC#Cc1cnc2c(c1)C(=O)N([C@@H](C)CO)C[C@H](C)[C@@H](CN(C)C(=O)CCN1CCCCC1)O2`, with “inactive”. For `FC(F)(F)c1ccc(CSc2c[nH]c3ccccc23)cc1` the value was “active”.

The values above are taken from the antibiotic and cytotoxicity screens of Wong et al. (2023).
